Test [1] is described as follows: P-glycoprotein substrates identified in KB-8-5-11 adenocarcinoma cell line, qHTS therapeutic library screen (AID 1346987). Also: nearly all actives have a fitted effect of over 65% in size. Also: potency is read from the fitted curve at half-maximal effect. In short, it runs like this: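 Luminescence from CellTiter-Glo, read 5 min after addition, quantified survival of KB-8-5-11 (P-gp-overexpressing) cells exposed to compounds for 72 h. AC50 was derived from concentration-response curves.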
For orientation: Quantitative high-throughput screening tests each substance at several concentrations.

Test [2] can be described thus: Natriuretic polypeptide receptor (hNpr1) antagonism - Pilot counterscreen GloSensor control cell line (AID 1347045; calls by dose curve). The method, boiled down: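 Cells were first seeded and incubated overnight at 37C, then loaded with 2% GloSensor substrate for 2 h. Compounds were added for 30 min at room temperature, followed by a baseline read, 50 uM SNP and a final read after 20 min.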
For orientation: The purpose of a counterscreen is to sort out artefacts and off-target activity.

For test [3], the target named is Atrial natriuretic peptide receptor 1 (Homo sapiens) (UniProt P16066). Briefly: Natriuretic polypeptide receptor (hNpr1) antagonism - Pilot screen (AID 1347049; calls by dose curve;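 also: HEK293 cells with hNpr1 and GloSensor cGMP luciferase stimulated by 0.1 nM hNppA; agonist-evoked cGMP luminescence read 20 min after hNppA addition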). The method, boiled down:
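Cells expressing receptor plus cGMP biosensor are seeded and incubated overnight at 37C, then loaded with GloSensor reagent (2% final) at room temperature for 2 h. Library compounds go on for 30 min. A pre-read precedes agonist (hNppA, 0.1 nM final) and a 20-min readout.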

The target of test [4] is Atrial natriuretic peptide receptor 2 (Homo sapiens) (UniProt P20594). Briefly: Natriuretic polypeptide receptor (hNpr2) antagonism - Pilot subtype selectivity assay (AID 1347050; calls by dose curve). In short, it runs like this:
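Read-out: GloSensor luminescence (CCD imager), baseline vs post-stimulation. HEK293 cells expressing hNpr2; compounds pre-incubated 30-50 min at ambient temperature; hNppC 1 nM final, 20 min.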

For test [5], the target named is T1, Tyrosine-protein phosphatase non-receptor type substrate 1 (Homo sapiens) + Leukocyte surface antigen CD47 (Homo sapiens) (UniProt P78324+Q08722). Briefly: CD47-SIRPalpha protein protein interaction - LANCE assay qHTS validation (AID 1347057; active = well fitted curve in the direction sought with a large enough effect in the signal ratio, with a control signal flat, not every such curve was filed as active; the % refers to the signal ratio). The method, boiled down: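 Inhibition of soluble CD47/SIRPalpha ectodomain association by titrated compounds, measured as 665/615 nm time-resolved FRET ratio after sequential 30 min room-temperature incubations.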
A general note: TR-FRET usually uses a lanthanide donor and a delayed reading to cut background.

Test [6] has as its target T1, Tyrosine-protein phosphatase non-receptor type substrate 1 (Homo sapiens) + Leukocyte surface antigen CD47 (Homo sapiens). The test can be described thus: CD47-SIRPalpha protein protein interaction - HTRF assay qHTS validation (AID 1347058; active = well fitted curve in the direction sought with a large enough effect in the signal ratio, not every such curve was filed as active; the % refers to the signal ratio). The method, boiled down: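 Soluble extracellular domains (6His-CD47, Avi-tag-biotinylated SIRPalpha) in PBS pH 7.4 with 0.05% IGEPAL CA-630. Compounds were preincubated 30 min at RT with CD47 and anti-His-Eu, then SIRPalpha and SAV-XL665 were added. TR-FRET 665/615 ratio.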

The nature of test [7]: P-glycoprotein substrates identified in KB-3-1 adenocarcinoma cell line, qHTS therapeutic library screen (AID 1346986). Also: nearly all actives have a fitted effect of over 60% in size. Particulars: KB-3-1 parental cells viability, CellTiter-Glo, 72 h; at 44.5 µM (top of the series). The method, boiled down:
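72 h cell-killing screen, 500 cells/well, CellTiter-Glo luminescence. Paired lines KB-3-1/KB-8-5-11; P-gp dependence checked by tariquidar co-treatment and HEK-293 MDR-19 versus empty-vector cells.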

Test [8] in a line: NS1 protein of Zika virus - qHTS assay to identify small molecule inhibitors in human HEK 293 cells (AID 1347053). Also: nearly all actives have a fitted effect of over 55% in size. In short, it runs like this: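 In this cell-based screen, HEK 293 cultures received compound for one hour before Zika MR766 at MOI = 0.5. NS1 was quantified 24 hours later by TR-FRET, normalized to virus-free wells and infected wells.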

Inconclusive results are not listed. A call without a number means that no potency is given here. Activity calls are given as the source filed them. Unless noted, calls follow the shape of the dose curve; as a rule, active = well fitted curve in the direction sought with a large enough effect; inconclusive = small, poorly fitted or top-dose-only effect, or another doubt; inactive = no such curve, though single readings can be large; an effect the other way counts as inactive or inconclusive.

T1 sequence (P78324 whole entry, looked up, the tested form may be a part): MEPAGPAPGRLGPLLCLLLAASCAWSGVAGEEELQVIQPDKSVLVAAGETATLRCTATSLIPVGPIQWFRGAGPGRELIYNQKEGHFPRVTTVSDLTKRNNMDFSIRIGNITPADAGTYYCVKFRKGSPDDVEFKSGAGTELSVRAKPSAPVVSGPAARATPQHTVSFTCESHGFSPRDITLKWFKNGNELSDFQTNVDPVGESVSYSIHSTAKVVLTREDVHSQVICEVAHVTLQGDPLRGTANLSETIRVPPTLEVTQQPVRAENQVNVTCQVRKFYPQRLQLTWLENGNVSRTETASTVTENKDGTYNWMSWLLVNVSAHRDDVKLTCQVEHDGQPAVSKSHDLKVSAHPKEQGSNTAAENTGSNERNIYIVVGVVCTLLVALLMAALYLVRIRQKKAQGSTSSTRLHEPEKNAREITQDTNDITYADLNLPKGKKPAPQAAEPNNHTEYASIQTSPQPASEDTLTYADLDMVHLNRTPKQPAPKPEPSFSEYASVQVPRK
T1 sequence (Q08722 whole entry, looked up, the tested form may be a part): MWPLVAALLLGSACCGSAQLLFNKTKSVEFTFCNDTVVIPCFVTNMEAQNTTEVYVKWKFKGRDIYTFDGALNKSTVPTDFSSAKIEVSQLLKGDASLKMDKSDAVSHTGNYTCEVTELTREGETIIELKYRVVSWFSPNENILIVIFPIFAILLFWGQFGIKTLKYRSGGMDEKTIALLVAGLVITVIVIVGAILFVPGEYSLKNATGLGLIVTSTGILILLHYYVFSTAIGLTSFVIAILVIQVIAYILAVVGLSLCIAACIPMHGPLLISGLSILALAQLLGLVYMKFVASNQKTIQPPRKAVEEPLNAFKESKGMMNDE
Sequence of Atrial natriuretic peptide receptor 2 (Homo sapiens) (P20594 whole entry, looked up): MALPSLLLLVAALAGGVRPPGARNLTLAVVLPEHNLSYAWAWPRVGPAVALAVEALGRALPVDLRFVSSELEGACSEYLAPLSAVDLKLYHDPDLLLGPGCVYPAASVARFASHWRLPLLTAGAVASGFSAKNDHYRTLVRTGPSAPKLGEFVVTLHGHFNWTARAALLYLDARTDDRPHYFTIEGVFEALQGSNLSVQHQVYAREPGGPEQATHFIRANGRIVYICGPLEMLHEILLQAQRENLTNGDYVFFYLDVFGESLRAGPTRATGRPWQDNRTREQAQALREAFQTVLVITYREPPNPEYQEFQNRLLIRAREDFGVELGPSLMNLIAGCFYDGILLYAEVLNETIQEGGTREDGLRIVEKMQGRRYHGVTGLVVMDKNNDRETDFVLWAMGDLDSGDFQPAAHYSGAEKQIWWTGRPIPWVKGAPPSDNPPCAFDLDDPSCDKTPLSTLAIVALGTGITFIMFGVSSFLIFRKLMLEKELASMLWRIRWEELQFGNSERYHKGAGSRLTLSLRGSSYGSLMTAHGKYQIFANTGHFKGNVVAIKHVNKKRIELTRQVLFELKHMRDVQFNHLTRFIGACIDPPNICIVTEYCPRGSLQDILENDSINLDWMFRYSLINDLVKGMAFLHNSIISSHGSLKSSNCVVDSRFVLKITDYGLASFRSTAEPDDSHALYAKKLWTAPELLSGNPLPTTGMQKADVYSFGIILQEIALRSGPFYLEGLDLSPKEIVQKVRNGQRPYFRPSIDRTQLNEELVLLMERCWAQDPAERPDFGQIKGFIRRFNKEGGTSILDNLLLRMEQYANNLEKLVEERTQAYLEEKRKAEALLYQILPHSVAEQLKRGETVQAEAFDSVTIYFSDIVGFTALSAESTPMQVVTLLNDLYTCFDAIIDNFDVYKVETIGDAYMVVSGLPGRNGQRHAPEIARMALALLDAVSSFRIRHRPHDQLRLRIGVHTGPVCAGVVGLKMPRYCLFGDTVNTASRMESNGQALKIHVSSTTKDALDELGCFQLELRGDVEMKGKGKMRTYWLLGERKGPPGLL
Sequence of Atrial natriuretic peptide receptor 1 (Homo sapiens) (P16066 whole entry, looked up): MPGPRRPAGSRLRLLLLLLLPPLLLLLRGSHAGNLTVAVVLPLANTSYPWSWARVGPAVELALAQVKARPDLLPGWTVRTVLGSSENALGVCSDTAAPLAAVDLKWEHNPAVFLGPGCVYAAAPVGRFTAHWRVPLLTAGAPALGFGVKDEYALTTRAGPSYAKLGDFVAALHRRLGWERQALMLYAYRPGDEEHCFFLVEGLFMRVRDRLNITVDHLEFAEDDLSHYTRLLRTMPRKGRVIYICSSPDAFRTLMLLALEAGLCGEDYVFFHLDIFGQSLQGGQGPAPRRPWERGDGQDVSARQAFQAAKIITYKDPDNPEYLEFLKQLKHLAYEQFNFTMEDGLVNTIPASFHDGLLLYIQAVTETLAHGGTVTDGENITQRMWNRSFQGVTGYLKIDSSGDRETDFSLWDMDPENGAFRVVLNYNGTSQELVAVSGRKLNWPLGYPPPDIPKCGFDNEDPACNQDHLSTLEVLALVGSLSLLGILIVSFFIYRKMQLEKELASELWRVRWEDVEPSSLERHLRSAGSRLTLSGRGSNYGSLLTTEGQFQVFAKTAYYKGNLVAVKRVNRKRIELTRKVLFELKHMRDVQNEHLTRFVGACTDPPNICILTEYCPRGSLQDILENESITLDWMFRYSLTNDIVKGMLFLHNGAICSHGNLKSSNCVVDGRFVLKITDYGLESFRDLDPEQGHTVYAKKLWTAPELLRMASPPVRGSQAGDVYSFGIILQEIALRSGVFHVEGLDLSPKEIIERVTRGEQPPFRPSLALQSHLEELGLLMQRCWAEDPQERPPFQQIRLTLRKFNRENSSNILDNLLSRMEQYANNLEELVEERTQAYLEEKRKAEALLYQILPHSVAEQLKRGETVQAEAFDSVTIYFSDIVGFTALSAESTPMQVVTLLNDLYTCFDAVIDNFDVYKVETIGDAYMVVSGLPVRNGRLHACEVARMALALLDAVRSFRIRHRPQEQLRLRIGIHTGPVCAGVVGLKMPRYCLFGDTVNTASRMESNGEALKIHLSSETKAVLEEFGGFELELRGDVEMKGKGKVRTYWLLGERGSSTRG

`COc1cc(CC(C)N)cc2c1OCO2` (configuration not stated): in test [1], the Potency entry was “inactive”. Still for that read-out and setting: as for `C[N+]1(C)[C@@H]2CC[C@H]1CC(OC(=O)C(CO)c1ccccc1)C2` (some centres not stated), the entry is “inactive”; as for `CCCC[N+]1(C)[C@@H]2CC(OC(=O)[C@H](CO)c3ccccc3)C[C@H]1[C@@H]1O[C@@H]12` (some centres not stated), “inactive”; as for `CCCCCCCCCCCC[N+](C)(C)CCOc1ccccc1`, “inactive”. As for `CC(C)(C)OC(=O)c1ncn2c1[C@@H]1CCCN1C(=O)c1c(Br)cccc1-2`, in test [1], the Potency entry was “inactive”.

As to `O=C(O)Cc1ccccc1`, the Potency result in test [1] was “inactive”.

Consider `C#C[C@]1(O)CC[C@H]2[C@@H]3CCC4=CC(=O)CCC4=C3C=C[C@@]21CC`, for which the Potency in test [1] is 2.06 µM (active).

Consider `COc1ccc(CN2CCNCC2)c(OC)c1OC`, for which the Potency entry in test [1] is “inactive”. As to `COc1ccc(C(=O)N2CCCC2=O)cc1`, the Potency entry in test [1] is “inactive”. Further, the outcome in test [2], in test [3], in test [4], in test [5] and in test [6] was inactive.

In the case of `COc1ccc2c(C(=O)c3ccc(Cl)cc3)c(C)n(CC(=O)O)c2c1`, the result in test [7] was inactive. The Potency result in test [1] and in test [8] was “inactive” each time. Consider `COC(=O)C1=CCCN(C)C1`, for which the Potency result in test [1] is “inactive”. The molecule was called inactive in test [2], in test [3], in test [4], in test [5] and in test [6]. As for `COc1cc(CC(C)N)c(OC)cc1Br` (configuration not stated), the Potency entry in test [1] was “inactive”. Consider `CC[C@H]1C[C@H]2[C@@H]3CCC4=CC(=O)CC[C@@H]4[C@H]3CC[C@]2(C)[C@H]1O`, for which the result in test [7] was inactive. Also, the Potency result in test [8] is “inactive”. For the molecule `CC(C)=C[C@@H]1[C@@H](C(=O)OCc2coc(Cc3ccccc3)c2)C1(C)C`, the Potency result in test [1] is “inactive”. The same measure, in the same setting: as for `CN(C)CCc1c[nH]c2ccc(O)cc12`, the entry is “inactive”; as for `COc1cc(C[C@@H](C)N)c(OC)cc1Br`, “inactive”; as for `C[C@]12CC[C@H](O)CC1=CC[C@@H]1[C@@H]2CC[C@]2(C)C(=O)CC[C@@H]12`, “inactive”. As for `Cc1nnc2n1-c1sc(CCC(=O)N3CCOCC3)cc1C(c1ccccc1Cl)=NC2`, the Potency entry in test [1] and in test [8] was “inactive” throughout.

With `C=CCOC(Cn1ccnc1)c1ccc(Cl)cc1Cl` (configuration not stated), the Potency in test [1] is 20.6 µM (active). Also, the Potency entry in test [8] is “inactive”. For `COc1ccc(OC)c(CC(C)N)c1` (configuration not stated), the Potency entry in test [1] and in test [8] was “inactive” throughout.

For the molecule `CCC(=O)O[C@H]1CC[C@H]2[C@@H]3CCC4=CC(=O)CC[C@]4(C)[C@H]3CC[C@]12C`, in test [1], the Potency was 2.78 µM (active). For the same molecule, the Potency result in test [8] is “inactive”. For `CC(Cc1ccccc1)NCc1ccccc1Cl` (configuration not stated), in that order: “inactive” and “inactive”. For `C[C@]12Cc3nonc3C[C@@H]1CC[C@@H]1[C@@H]2CC[C@@]2(C)[C@H]1CC[C@]2(C)O`, in that order: 5.8 µM (active) and “inactive”. For `CC[C@H]1C[C@@H]2C[C@H]3c4[nH]c5ccc(OC)cc5c4CCN(C2)[C@@H]13`, in that order: “inactive” and “inactive”. `CC[C@]1(O)CC[C@H]2[C@@H]3CCC4=CCCC[C@@H]4[C@H]3CC[C@@]21C`: the Potency in test [1] is 6.51 µM (active). The Potency result in test [8] is “inactive”. On to `CNC(C)Cc1ccc2c(c1)OCO2` (configuration not stated), for which the Potency result in test [1] and in test [8] was “inactive” in each case. Turning to `CC(C)C(Br)C(=O)NC(N)=O` (configuration not stated), the Potency entry in test [1] and in test [8] was “inactive” in each case.

For `Oc1ccc2[nH]cc(CCCCN3CC=C(c4ccccc4)CC3)c2c1`, the Potency entry in test [1] and in test [8] was “inactive” throughout. Consider `N#Cc1nn(-c2c(Cl)cc(C(F)(F)F)cc2Cl)c(N)c1S(=O)C(F)(F)F` (configuration not stated), for which the Potency result in test [1] and in test [8] was “inactive” in each case. With `C[N+]1(CCC(C(N)=O)(c2ccccc2)c2ccccc2)CCCCC1`, the Potency entry in test [1] and in test [8] was “inactive” throughout. For the molecule `O=c1n(Cl)c(=O)n(Cl)c(=O)n1Cl`, the Potency entry in test [1] and in test [8] was “inactive” in each case. On to `CNC(=O)Oc1cccc2ccccc12`, for which the Potency result in test [1] and in test [8] was “inactive” in each case. As to `COP(=O)(OC)OC=C(Cl)Cl`, the Potency result in test [1] and in test [8] was “inactive” throughout. As for `COP(=O)(OC)C(O)C(Cl)(Cl)Cl` (configuration not stated), the Potency result in test [1] and in test [8] was “inactive” throughout. Turning to `CCS(=O)(=O)C(C)(C)S(=O)(=O)CC`, the Potency entry in test [1] and in test [8] was “inactive” throughout. As to `Cc1nnc2n1-c1sc(CCc3ccc(CC(C)C)cc3)cc1C(c1ccccc1Cl)=NC2C` (configuration not stated), the Potency in test [1] was 14.6 µM (active). Also, the Potency result in test [8] was “inactive”. In the case of `CC(C)NCC(O)c1ccc(N)c(C#N)c1` (configuration not stated), the Potency entry in test [1] and in test [8] was “inactive” in each case. With `NC(=O)OCCCc1ccccc1`, the Potency result in test [1] and in test [8] was “inactive” in each case. As to `CNC(C)Cc1ccccc1OC` (configuration not stated), the Potency entry in test [1] and in test [8] was “inactive” in each case. Take `ClC1=C(Cl)C2(Cl)C(CBr)CC1(Cl)C2(Cl)Cl` (configuration not stated): the Potency result in test [1] and in test [8] was “inactive” each time. As to `CNC(=O)NC(O)C(Cl)(Cl)Cl` (configuration not stated), the Potency result in test [1] and in test [8] was “inactive” throughout.

With `CN(C)CCc1c[nH]c2ccccc12`, the Potency entry in test [1] and in test [8] was “inactive” each time. Regarding `CCOC(=O)c1cncn1C(C)c1ccccc1` (configuration not stated), the Potency result in test [1] and in test [8] was “inactive” throughout.
